Screening results deposited in PubChem BioAssay by The Scripps Research Institute Molecular Screening Center.
The list is not random: actives were taken first. Their share in the collection is about 2.3%.
M1 antag: blocks human M1 muscarinic receptor. CHO-K1 hM1, Fluo-8 calcium fluorescence, ACh EC80 antagonist. inhibition, % at 3 µM. 360,000 tested, 1.3% active. AID 588852;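 active = percent inhibition above its own plate's cutoff, namely the mean of that plate's compound wells plus 3 SD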;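 note: peak over basal fluorescence ratio during 140 s after agonist addition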
Target sequence (P11229 whole entry, looked up): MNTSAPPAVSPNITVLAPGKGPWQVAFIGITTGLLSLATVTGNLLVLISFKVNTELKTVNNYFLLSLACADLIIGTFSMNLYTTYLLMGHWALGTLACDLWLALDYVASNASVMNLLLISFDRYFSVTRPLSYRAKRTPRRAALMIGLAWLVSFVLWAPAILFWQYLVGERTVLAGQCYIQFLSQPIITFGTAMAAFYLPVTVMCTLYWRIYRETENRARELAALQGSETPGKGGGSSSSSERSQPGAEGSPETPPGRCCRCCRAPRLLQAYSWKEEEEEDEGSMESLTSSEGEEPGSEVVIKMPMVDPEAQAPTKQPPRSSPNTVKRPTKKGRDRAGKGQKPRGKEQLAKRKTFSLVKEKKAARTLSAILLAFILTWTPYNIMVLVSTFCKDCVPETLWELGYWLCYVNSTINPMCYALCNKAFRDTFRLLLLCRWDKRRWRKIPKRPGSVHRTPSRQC
CHRM1 agonist: human M1 muscarinic receptor agonism; AID 588814; CHO-K1 hM1, Fluo-8 calcium fluorescence, agonist mode; 0% DMSO, 100% acetylcholine EC100; activation, % at 3 µM; 360,000 tested, 0.33% active; P11229;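 active = activation above the run's mean compound activation plus 3 SD, cut at about 16% in these data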;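 note: peak over basal fluorescence ratio within a 140 s kinetic read after compound addition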
CHO-K1 Ca antag: counter-screen for M1 antagonists: effect in parental CHO-K1 cells; ATP-induced calcium, Fluo-8 fluorescence; inhibition, % at 3 µM; 360,000 tested, 0.6% active; AID 602250;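 active = inhibition above a per-plate cutoff, the plate's mean sample inhibition plus 3 SD, cut at about 24% in these data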
M1 PAM: positive allosteric modulators of human M1 muscarinic receptor | activation, % at 3 µM | P11229 | CHO-K1 hM1, Fluo-8 calcium fluorescence, ACh EC20; 0% = ACh EC20, 100% = maximal ACh | 360,000 tested, 0.088% active; in the data active = activation above about 19%, passing the limit was not always enough
M1 ag parental: M1 agonist counterscreen hit in parental CHO-K1 cells. Fluo-8 calcium fluorescence; scaled to maximal ATP response, vehicle zero. activation, % at 3 µM. 360,000 tested, 0.48% active; in the data active = activation above about 15%;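 note: untransfected CHO-K1 host cells lacking M1 receptor as counterscreen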
CHO-K1 Ca PAM: M1 PAM counterscreen hit in parental CHO-K1 cells; ATP EC20, Fluo-8 calcium fluorescence; 0% at ATP EC20, 100% at ATP max; activation, % at 3 µM; AID 602247; 360,000 tested, 0.02% active;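 active = activation above the run cutoff, the mean activation of all test compounds plus 3 SD, cut at about 40% in these data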;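 note: peak over basal fluorescence ratio in a 140 s read after ATP addition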
Large screens that a line does not name were inactive.

O=C(CN1CCCCC1)N1c2ccccc2CCc2ccccc21	M1 antag 93.4
CCOC(=O)/C=C1\SCC(=O)N1CC(=O)NCCc1ccc(F)cc1	M1 ag parental 17
CCOC(=O)c1sc(=S)n(-c2ccccc2Cl)c1SC	M1 antag 100.4
C[N+](C)(C)CCCCCC[N+](C)(C)C	none
c1ccc(Cc2noc(CN3CCC(CN4CCOCC4)CC3)n2)cc1	none
O=C1c2ccccc2C(=O)N1CC#CCN1CCN(C(c2ccccc2)c2ccccc2)CC1	none
C=C(CN(C)C)C(=O)c1cc(C)ccc1C	none
CCc1ccc(OC)c(S(=O)(=O)Nc2ccc(Cc3ccncc3)cc2)c1	M1 antag 36.4, M1 ag parental 15.3
CC(C)c1cc(=O)oc2c3c4c(cc12)CCCN4CCC3	none
CC1CN(C)C(C)C/C1=N/Oc1ccccc1[N+](=O)[O-] (stereo not drawn)	M1 antag 42
CC1CCCN(CCC(=O)Nc2ccc3c(c2)CCC3)C1 (stereo not drawn)	M1 antag 32.6
COC(=O)c1cc2c([nH]c1=O)CCCC2=O	none
Cc1ccc(NC(=O)c2ccc3nc[nH]c3c2)cc1C	M1 ag parental 18
O=C(Nc1ccc(Oc2ccccc2)cc1)c1csc([C@@H]2O[C@H](CO)[C@H](O)[C@H](O)[C@H]2O)n1	none
COc1ccc([C@H]2C[C@H](O)[C@@H](n3cc(COC(=O)c4ccccc4)nn3)CN2Cc2cccs2)cc1	CHO-K1 Ca antag 30.9
COCCNC(=O)CN1C(=O)CSc2cc(S(=O)(=O)N3CCCCCC3)ccc21	CHO-K1 Ca antag 35
CCCCNc1c(-c2cccc(-c3ccc(OC)cc3)c2)nc2ccc(C)cn12	M1 antag 59
CCOC(=O)C1CCN(c2ccccc2CN2CCN(c3ccccc3OCC)CC2)CC1	M1 antag 48
O=C(COC(=O)c1ccc(NS(=O)(=O)c2ccc3c(c2)OCCO3)cc1)NC1CCS(=O)(=O)C1 (stereo not drawn)	CHO-K1 Ca antag 25
CCN1C(=O)c2cccc3c(N)ccc(c23)C1=O	M1 antag 47.9, CHRM1 agonist 191.9, M1 ag parental 72.3
COc1ccccc1Nc1nc2ccc(C)cc2cc1C#N	CHO-K1 Ca antag 25
COCCNC(=O)CN1C(=O)CSc2ccc(S(=O)(=O)N3CCOCC3)cc21	none
CCOC(=O)n1cnc2nc(N)nc(SC)c21	none
CC(C)(C)OC(=O)NCc1ccc(CNC(=O)c2[nH]cnc2C(=O)NC2CCN(C(=O)OC(C)(C)C)CC2)cc1	M1 antag 34.5
O=c1c2c(-c3ccccc3)csc2nc2c3ccccc3c(NCCN3CCOCC3)nn12	M1 antag 92
O=C(O)/C=C/c1ccc(OCc2cccc(F)c2)cc1	none
CCn1c(C)nc2c(C)[n+](CC(=O)c3ccc(Br)cc3)ccc21	CHO-K1 Ca antag 23.8
O=C(CN1C(=O)C(=O)c2ccccc21)NCCc1ccccc1	none
O=C(NCCOc1ccc(F)cc1)C1CCC(=O)N(CC2CCCCC2)C1 (stereo not drawn)	none
CCOC(=O)C1CCCN(C2CC(=O)N(c3ccc(N4C(=O)CC(N5CCCC(C(=O)OCC)C5)C4=O)cc3)C2=O)C1 (stereo not drawn)	CHRM1 agonist 39
O=C(NC(c1ccccc1)c1ccccc1)C1CCCO1 (stereo not drawn)	M1 ag parental 21
Cc1c(Cl)cccc1NC(=S)N(CCCN1CCOCC1)Cc1cccs1	M1 antag 82
Cc1ccc(S(=O)(=O)CC2CSc3nc(N)cc(=O)n32)cc1 (stereo not drawn)	none
C(#CCN1CCCC1)CC(c1ccccc1)c1ccccc1	M1 antag 100
